This is an account of results in PubChem BioAssay (NCATS).

Assay [1] concerns the target Glucocorticoid receptor (Homo sapiens) (UniProt P04150). Briefly: qHTS assay for small molecule antagonists of glucocorticoid receptor signaling (AID 588533; active = well fitted inhibition curve with a large enough effect in the signal ratio, with a control signal flat, not every such curve was filed as active; the % refers to the signal ratio; note: potency is the fitted concentration of half-maximal effect). The essentials: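 Antagonist-mode qHTS: compound titrations added to GRE-bla HeLa cells, then dexamethasone 2 nM final; 18 h, 37 C. CCF4 FRET fluorescence normalized to dexamethasone and DMSO; IC50 from Hill fit.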
For orientation: qHTS replaces the single test concentration by a dilution series.

Assay [2] can be described thus: qHTS assay for small molecule antagonists of peroxisome proliferator-activated receptor delta signaling (AID 588535; active = well fitted inhibition curve with a large enough effect in the signal ratio, with a control signal flat, not every such curve was filed as active; the % refers to the signal ratio;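 for max response: cells co-treated with a PPAR-delta agonist as stimulator during compound exposure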). The note with it: HEK293T PPARd-UAS-bla, beta-lactamase FRET ratio, 18 h; 460 nm channel. The essentials: (§1)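 Fluorescence from CCF4-loaded GeneBLAzer PPAR-delta-UAS-bla HEK293T cells (2 hrs RT loading) quantified reporter inhibition after an 18 hr, 37 C compound exposure across a titration.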

In assay [3] the target is Peroxisome proliferator-activated receptor delta (Homo sapiens) (UniProt Q03181). The assay is described as above. In short, it runs like this: as §1
Sequence of Peroxisome proliferator-activated receptor delta (Homo sapiens) (Q03181 whole entry, looked up): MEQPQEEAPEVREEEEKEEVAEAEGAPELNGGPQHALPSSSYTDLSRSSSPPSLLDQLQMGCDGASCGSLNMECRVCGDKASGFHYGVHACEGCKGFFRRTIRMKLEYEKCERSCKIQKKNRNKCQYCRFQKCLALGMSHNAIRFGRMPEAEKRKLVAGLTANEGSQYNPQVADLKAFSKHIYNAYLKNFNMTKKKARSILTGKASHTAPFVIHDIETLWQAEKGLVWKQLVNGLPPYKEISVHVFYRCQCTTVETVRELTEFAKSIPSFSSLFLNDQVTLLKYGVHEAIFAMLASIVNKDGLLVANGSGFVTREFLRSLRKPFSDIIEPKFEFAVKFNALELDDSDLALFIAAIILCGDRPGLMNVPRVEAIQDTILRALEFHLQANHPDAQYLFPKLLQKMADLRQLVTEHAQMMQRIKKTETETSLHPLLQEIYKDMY
Assay [4] addresses Vitamin D3 receptor (Homo sapiens) (UniProt P11473). Briefly: qHTS assay for small molecule antagonists of vitamin D receptor signaling (AID 588541; calls by dose curve;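 note: receptor activated by calcitriol during compound treatment; series mostly up to about 77 µM; % is set by controls: 0 for no effect and ±100 for the full control effect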). The essentials: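 VDR-UAS-bla HEK293T cells in 2% charcoal-stripped FBS were stimulated with 1-alpha,25-dihydroxyvitamin D3 (3 nM final) plus compound for 16 h at 37 C. The beta-lactamase CCF4 readout was normalized to 50 nM agonist and DMSO, and Hill fits gave IC50.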

Assay [5] has the same target. Briefly: qHTS assay for small molecule agonists of vitamin D receptor signaling (AID 588543; calls by dose curve;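 note: 0% = DMSO basal and 100% = reference agonist control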). In short, it runs like this:
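Agonist-mode beta-lactamase reporter: HEK293T VDR-UAS-bla cells in charcoal-stripped 2% FBS, compound series 16 h 37 C, CCF4 2 h RT. EC50 from Hill fit, scaled against DMSO and 50 nM calcitriol control.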

Assay [6] can be described thus: qHTS assay for small molecule agonists of retinoid X receptor alpha signaling (AID 588544; calls by dose curve;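 for activation: 0% = DMSO basal wells and 100% = reference agonist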). Conditions: HEK293T RXRa-UAS-bla, beta-lactamase reporter, 18 h; 530 nm emission.
Assay [7] concerns the target Retinoic acid receptor RXR-alpha (Homo sapiens) (UniProt P19793). Described as above.
The target of assay [8] is Thyroid hormone receptor beta (Homo sapiens) (UniProt P10828). Briefly: qHTS assay for small molecule agonists of thyroid hormone receptor beta signaling (AID 588545; calls by dose curve). The essentials:
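Agonist activity was read as beta-lactamase CCF4 fluorescence (405 ex, 460/530 em), scaled between DMSO (0%) and 10 nM T3 (100%), then Hill-fitted for EC50 and efficacy. HEK 293 TR-UAS-bla cells in 2% charcoal/dextran FBS medium were exposed 18 h at 37 C.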

The nature of assay [9]: qHTS assay for small molecule agonists of the antioxidant response element (ARE) signaling pathway (AID 651741; active = well fitted activation curve with a large enough effect in the signal ratio; the % refers to the signal ratio; note: potency is the fitted concentration of half-maximal effect). Conditions: HepG2 ARE-bla reporter, beta-lactamase FRET ratio, 16 h. The essentials: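 Stably integrated ARE-beta-lactamase reporter HepG2 cells; 16 h compound incubation, 37 C; LiveBLAzer FRET substrate 2 h at room temperature; fluorescence intensity.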
Assay [10] in a line: qHTS assay for small molecule activators of the p53 signaling pathway (AID 651743; active = well fitted activation curve with a large enough effect in the signal ratio, not every such curve was filed as active; the % refers to the signal ratio; note: potency is the fitted concentration of half-maximal effect). Conditions: HCT-116 p53RE-bla, beta-lactamase FRET ratio, 16 h; activation: stronger effect = higher value. In short, it runs like this: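 Following 16 hours of compound exposure at 37 C, HCT-116 cells bearing the p53RE-bla reporter were loaded with LiveBLAzer B/G FRET substrate for 2 hours at room temperature and fluorescence intensity was recorded.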

Assay [11] in a line: qHTS assay for small molecule activators of the nuclear factor-kappa B (NF-kB) signaling pathway (AID 651749; active = well fitted activation curve with a large enough effect in the signal ratio; the % refers to the signal ratio; note: series mostly up to about 77 µM; % of control where 0% means no effect). Conditions: NF-kB-bla ME-180 cells, beta-lactamase FRET ratio, 16 h; stronger effect = higher value. The essentials:
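In this qHTS format, compounds acting as activators increase NF-kB-driven beta-lactamase in ME-180 cells, measured as disrupted FRET after 16 hr exposure at 37C and 5% CO2.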

Assay [12] in a line: qHTS assay for small molecule disruptors of the mitochondrial membrane potential - 1 hr assay (AID 651754; calls by dose curve; note: potency is the fitted concentration of half-maximal effect; nearly all actives have a fitted effect of over 35% in size). In short, it runs like this: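 Loss of mitochondrial potential shifts the cationic dye from red mitochondrial aggregates to green cytoplasmic monomers. Cells (HepG2) are treated with compound for 1 hr before a 30 min dye incubation at 37C.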
Assay [13] concerns the target Tumor necrosis factor (Homo sapiens) (UniProt P01375). Briefly: qHTS assay to identify small molecules that stimulate Tumor Necrosis Factor-alpha (TNF-alpha) secretion (AID 651757; active = well fitted curve in the direction sought with a large enough effect in the signal ratio; the % refers to the signal ratio; note: 0% is about no effect). The essentials:
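Human monocytic THP-1 cells are plated, treated with compound and held at 37 C for 17 hrs. Labeled anti-TNF-alpha antibody mixture is then added; after 3 hr at room temperature, TR-FRET signal reports secreted TNF-alpha.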

Assay [14] can be described thus: qHTS assay to identify small molecules that stimulate interleukin-8 (IL-8) secretion (AID 651758; active = well fitted activation curve with a large enough effect in the signal ratio; the % refers to the signal ratio; note: 0% is about no effect). In short, it runs like this: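 Compounds are added to THP-1 cells (2000 per well) and left 16 hrs at 37 C. A labeled anti-IL-8 antibody pair is then added, and IL-8 secretion is measured by time-resolved FRET after 1-3 hrs at room temperature.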
For assay [15], the target named is Peroxisome proliferator-activated receptor alpha (Homo sapiens) (UniProt Q07869). Briefly: qHTS assay for small molecule agonists of the peroxisome proliferator-activated receptor alpha (PPARalpha) signaling pathway (AID 651778). Note: % of control where 0% means no effect. Conditions: PathHunter PPARalpha complementation, chemiluminescence, 6 h; stronger effect = higher value. In short, it runs like this: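 Enzyme-fragment complementation assay in which ligand-bound PPARalpha translocates and forms an active enzyme that generates chemiluminescence. Cells were plated overnight, exposed to compound for 6 hr at 37 C, and then given detection reagent for 60 min at room temperature.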
Sequence of Peroxisome proliferator-activated receptor alpha (Homo sapiens) (Q07869 whole entry, looked up, the tested form may be a part): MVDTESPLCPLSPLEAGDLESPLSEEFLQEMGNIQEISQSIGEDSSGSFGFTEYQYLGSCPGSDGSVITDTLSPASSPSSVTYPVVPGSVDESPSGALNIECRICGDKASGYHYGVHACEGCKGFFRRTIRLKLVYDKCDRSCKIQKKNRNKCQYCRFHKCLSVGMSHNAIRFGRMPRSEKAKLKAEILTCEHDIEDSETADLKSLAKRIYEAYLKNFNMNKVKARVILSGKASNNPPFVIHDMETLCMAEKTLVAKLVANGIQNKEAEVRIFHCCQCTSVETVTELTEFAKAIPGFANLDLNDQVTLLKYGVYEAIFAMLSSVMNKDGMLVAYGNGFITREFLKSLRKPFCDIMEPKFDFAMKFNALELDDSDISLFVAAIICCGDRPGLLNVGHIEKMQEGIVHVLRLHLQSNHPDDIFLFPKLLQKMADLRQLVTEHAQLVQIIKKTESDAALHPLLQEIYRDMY

Assay [16] can be described thus: qHTS assay for small molecule agonists of the antioxidant response element (ARE) signaling pathway measured by Nrf2-dependant transcriptional activity (AID 720636; active = well fitted curve in the direction sought with a large enough effect in the repeat runs; an effect the other way counts as inactive or inconclusive;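 note: HepG2 cells with an ARE-driven luciferase reporter; % of control where 0% means no effect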). The essentials: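 Cells: ARE-luc HepG2 with Nrf2-responsive luciferase. Medium contained 1% dialyzed FBS. Compound exposure lasted 16 hr at 37 C and 5% CO2, followed by ONE-Glo luciferase detection.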

The nature of assay [17]: qHTS assay for small molecule antagonists of the retinoid-related orphan receptor gamma (ROR-gamma) signaling pathway - cell viability counter screen (AID 720652; active = well fitted curve in the direction sought with a large enough effect in the repeat runs; an effect the other way counts as inactive or inconclusive;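 note: CHO reporter cells with doxycycline-induced ROR-gamma expression; series mostly up to about 92 µM; compound exposure lasted 16 hr before ATP read; % is set by controls: 0 for no effect and ±100 for the full control effect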). The essentials: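 Steps: seed CHO cells bearing TET-inducible ROR and ROR response element-luciferase; rest 5 hr at 37 C; add compound, then doxycycline; incubate 16 hr; add CellTiter-Glo and read luminescence as ATP-based viability.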

Assay [18] in a line: qHTS assay for small molecule agonists of the antioxidant response element (ARE) signaling pathway measured by Nrf2-dependant transcriptional activity - cell viability counter screen (AID 720653; active = well fitted curve in the direction sought with a large enough effect in the repeat runs; an effect the other way counts as inactive or inconclusive; note: % is set by controls: 0 for no effect and ±100 for the full control effect). The note with it: ARE-bla HepG2 viability, CellTiter-Glo ATP luminescence, 16 h; stronger effect = lower value. In short, it runs like this: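 ARE-bla HepG2 cells treated with compounds for 16 h at 37C; this counter screen measures viability as intracellular ATP by CellTiter-Glo luminescence after 30 min at room temperature.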

Assay [19] can be described thus: qHTS assay for cell viability of HEK293 cells (AID 743288). Note: % is set by controls: 0 for no effect and ±100 for the full control effect; nearly all actives have a fitted effect of over 50% in size. Conditions: ATP luminescence (CellTiter-Glo), 18 h, stronger effect = lower value. The essentials:
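Readout is luciferase-coupled ATP content (CellTiter-Glo luminescence, 30 min room temperature) as a measure of metabolically competent cells. Parental HEK293 cells were plated 5 h or more before compound addition, then treated 18 h at 37 C.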

Assay [20] in a line: qHTS assay for cell viability of the p53RE-bla HCT-116 cell line (AID 743292). Note: potency is the fitted concentration of half-maximal effect; nearly all actives have a fitted effect of over 55% in size. The essentials:
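HCT-116 p53RE-bla cells seeded 4,000/well; 5 h at 37 C; compound (DMSO) added; 16 h at 37 C; CellTiter-Glo added, 30 min RT; luminescence read.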

Assay [21] is described as follows: Confirmatory qHTS for small molecule stabilizers of the endoplasmic reticulum resident proteome: Secreted ER Calcium Modulated Protein (SERCaMP) assay (AID 1508628). Note: series mostly up to about 76 µM; % is set by controls: 0 for no effect and ±100 for the full control effect; nearly all actives have a fitted effect of over 40% in size. In short, it runs like this: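 Reporter secretion upon ER calcium depletion (100 nM thapsigargin, 4 h, 37C) is measured as medium luminescence with coelenterazine, after 16 h compound pretreatment of SH-SY5Y-GLuc-SERCaMP cells; primary at three concentrations up to 38.3 uM, follow-up at 11 (up to 76.6 uM).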

Assay [22] in a line: Cell Viability qHTS for small molecule stabilizers of the endoplasmic reticulum resident proteome (AID 1508629).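 Note: human SH-SY5Y neuroblastoma cells carrying the GLuc-SERCaMP reporter; compound exposure about 46 h in total before the viability read; % is set by controls: 0 for no effect and ±100 for the full control effect.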 Conditions: cell viability counter-screen, 100 nM thapsigargin for final 4 h.
In assay [23] the target is Nuclear receptor subfamily 1 group I member 2 (Rattus norvegicus) (UniProt Q9R1A7). Briefly: qHTS assay for small molecule activators of the rat pregnane X receptor (rPXR) signaling pathway (AID 651751; call rule not given here; note: 0% is about no effect). The note with it: rPXR reporter cells, luciferase (One-Glo), 24 h.
Sequence of Nuclear receptor subfamily 1 group I member 2 (Rattus norvegicus) (Q9R1A7 whole entry, looked up): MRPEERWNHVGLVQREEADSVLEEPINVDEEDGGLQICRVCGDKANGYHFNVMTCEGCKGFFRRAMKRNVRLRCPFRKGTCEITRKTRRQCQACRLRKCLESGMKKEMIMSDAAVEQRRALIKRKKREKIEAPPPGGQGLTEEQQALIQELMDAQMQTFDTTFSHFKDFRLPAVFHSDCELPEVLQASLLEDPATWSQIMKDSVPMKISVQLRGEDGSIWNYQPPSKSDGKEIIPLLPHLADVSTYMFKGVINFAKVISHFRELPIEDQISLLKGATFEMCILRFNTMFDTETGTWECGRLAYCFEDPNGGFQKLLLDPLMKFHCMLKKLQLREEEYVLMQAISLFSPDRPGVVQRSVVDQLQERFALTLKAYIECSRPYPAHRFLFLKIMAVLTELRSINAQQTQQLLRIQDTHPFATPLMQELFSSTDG

SMILES strings stand for the structures. Where “and” joins values, the source holds several entries; their conditions need not be identical. Equal entries are not always repeated. Inconclusive results are not listed. Calls of active or inactive are those of the source. Unless noted, calls come from the whole dose curve; as a rule, active = well fitted curve in the direction sought with a large enough effect; inconclusive = small, poorly fitted or top-dose-only effect, or another doubt; inactive = no such curve, though single readings can be large; an effect the other way counts as inactive or inconclusive.

Sequence of Thyroid hormone receptor beta (Homo sapiens) (P10828 whole entry, looked up): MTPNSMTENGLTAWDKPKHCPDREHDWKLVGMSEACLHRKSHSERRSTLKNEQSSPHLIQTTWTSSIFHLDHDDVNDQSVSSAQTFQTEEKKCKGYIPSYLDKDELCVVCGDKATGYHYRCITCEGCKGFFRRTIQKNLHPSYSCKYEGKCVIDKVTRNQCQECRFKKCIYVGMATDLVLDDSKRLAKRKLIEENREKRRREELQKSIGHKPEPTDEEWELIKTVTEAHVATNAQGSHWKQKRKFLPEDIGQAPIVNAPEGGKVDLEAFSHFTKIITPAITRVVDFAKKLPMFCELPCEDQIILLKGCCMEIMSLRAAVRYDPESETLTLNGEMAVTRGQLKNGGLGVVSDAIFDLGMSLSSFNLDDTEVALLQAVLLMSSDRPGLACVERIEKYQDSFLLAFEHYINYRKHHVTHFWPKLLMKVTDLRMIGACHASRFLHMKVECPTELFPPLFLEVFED
Sequence of Vitamin D3 receptor (Homo sapiens) (P11473 whole entry, looked up): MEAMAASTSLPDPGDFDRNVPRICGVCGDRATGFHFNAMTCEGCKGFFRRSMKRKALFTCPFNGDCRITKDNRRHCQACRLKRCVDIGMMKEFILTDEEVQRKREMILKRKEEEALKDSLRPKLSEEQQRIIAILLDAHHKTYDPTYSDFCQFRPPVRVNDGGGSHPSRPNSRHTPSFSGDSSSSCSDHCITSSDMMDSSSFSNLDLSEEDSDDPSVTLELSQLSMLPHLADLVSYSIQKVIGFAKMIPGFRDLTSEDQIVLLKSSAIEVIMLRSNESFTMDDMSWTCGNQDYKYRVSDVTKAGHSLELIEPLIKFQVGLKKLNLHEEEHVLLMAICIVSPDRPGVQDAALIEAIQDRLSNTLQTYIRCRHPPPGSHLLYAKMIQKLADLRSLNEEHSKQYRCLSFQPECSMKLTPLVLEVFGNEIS
Sequence of Retinoic acid receptor RXR-alpha (Homo sapiens) (P19793 whole entry, looked up): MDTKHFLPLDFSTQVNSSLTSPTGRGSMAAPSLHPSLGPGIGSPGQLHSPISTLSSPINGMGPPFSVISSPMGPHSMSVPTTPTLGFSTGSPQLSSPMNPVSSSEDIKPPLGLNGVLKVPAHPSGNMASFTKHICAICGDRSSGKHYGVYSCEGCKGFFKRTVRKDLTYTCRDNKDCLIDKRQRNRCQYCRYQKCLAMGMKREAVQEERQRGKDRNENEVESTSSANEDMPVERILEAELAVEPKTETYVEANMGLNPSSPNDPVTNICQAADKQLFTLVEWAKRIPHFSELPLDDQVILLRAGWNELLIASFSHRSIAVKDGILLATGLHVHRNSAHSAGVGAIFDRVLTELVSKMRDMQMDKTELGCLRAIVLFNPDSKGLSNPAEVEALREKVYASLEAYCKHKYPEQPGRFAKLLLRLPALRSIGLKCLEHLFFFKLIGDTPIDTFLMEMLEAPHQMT
Sequence of Glucocorticoid receptor (Homo sapiens) (P04150 whole entry, looked up): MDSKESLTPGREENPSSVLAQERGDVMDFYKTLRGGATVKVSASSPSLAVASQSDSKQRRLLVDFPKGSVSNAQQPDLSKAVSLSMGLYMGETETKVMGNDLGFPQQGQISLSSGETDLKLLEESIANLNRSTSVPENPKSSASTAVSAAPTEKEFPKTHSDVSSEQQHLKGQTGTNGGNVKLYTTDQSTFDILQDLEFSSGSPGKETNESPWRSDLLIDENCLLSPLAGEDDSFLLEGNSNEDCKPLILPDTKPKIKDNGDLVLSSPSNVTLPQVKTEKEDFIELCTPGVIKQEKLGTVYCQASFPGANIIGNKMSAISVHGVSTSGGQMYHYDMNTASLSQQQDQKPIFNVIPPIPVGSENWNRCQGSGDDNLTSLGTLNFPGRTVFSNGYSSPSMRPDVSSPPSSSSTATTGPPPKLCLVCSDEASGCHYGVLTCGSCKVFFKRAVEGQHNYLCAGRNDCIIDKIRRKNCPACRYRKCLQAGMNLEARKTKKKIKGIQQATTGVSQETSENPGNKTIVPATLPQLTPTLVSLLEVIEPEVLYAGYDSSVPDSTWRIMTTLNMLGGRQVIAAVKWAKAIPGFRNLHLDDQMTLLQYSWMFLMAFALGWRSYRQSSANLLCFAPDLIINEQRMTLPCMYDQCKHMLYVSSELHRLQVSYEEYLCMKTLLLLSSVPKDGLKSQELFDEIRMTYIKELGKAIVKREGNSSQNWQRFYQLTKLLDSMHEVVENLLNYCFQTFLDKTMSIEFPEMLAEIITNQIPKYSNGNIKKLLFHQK
Sequence of Tumor necrosis factor (Homo sapiens) (P01375 whole entry, looked up): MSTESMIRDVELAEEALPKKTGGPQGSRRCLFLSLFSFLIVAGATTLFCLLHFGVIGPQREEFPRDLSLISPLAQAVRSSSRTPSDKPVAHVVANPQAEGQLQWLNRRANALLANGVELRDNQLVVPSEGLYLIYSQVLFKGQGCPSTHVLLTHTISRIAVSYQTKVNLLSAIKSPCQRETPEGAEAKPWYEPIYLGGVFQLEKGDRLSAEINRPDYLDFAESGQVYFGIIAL

`CC(C)(c1cc(Br)c(O)c(Br)c1)c1cc(Br)c(O)c(Br)c1`: the Potency in [1] was 44.7 µM (active); in assay [9], 29.8 µM (active) and 23.7 µM (active) and 48.6 µM (active); in [10] it was 28.2 µM (active); in assay [12] it was 18.8 µM (active); in [20], 44.7 µM (active). Besides, the max response in [2] was -3.55% and -29% and 5.87%; in [6], 4.03% and -9.48% and 2.35%; in assay [15] it was -7.23% (inactive) and -3.95% (inactive) and -1.86% (inactive); in assay [18] it was 4.4% (inactive) and -1.06% (inactive) and -0.187% (inactive); in assay [19], 5.04% (inactive) and -1.46% (inactive) and -3.35% (inactive); in [22], 18.1% (inactive) and 32.8% (inactive) and -0.114% (inactive). For the same compound, the max response in [23] is 4.59% (inactive) and 7.9% (inactive) and 1.02% (inactive). Moreover, the call in [3], in assay [4], in assay [5], in assay [7], in assay [8] and in [14] was inactive. The call in [16] and in [17] was inactive. Besides, in assay [11], the activation is 2.39% (inactive) and 3.54% (inactive) and 2.16% (inactive). Also, the Potency result in [13] and in assay [21] was “inactive” each time.
